Sampled rows, rich in hits. Any-hit rate of the full collection: about 0.47%.
CCT chaperon mod = cytosolic chaperonin activity modulation. purified chaperonin ATPase assay, HTRF ADP detection, 30 min. activity change, % (concentration not given with the values), hits read low. 360,000 compounds, 0.3% hits. AID 651819; in the data active = activity change below about -30%; also: % is scaled to controls: 0 for no effect and ±100 for the full control effect
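ATPase activity: ADP formed was measured by HTRF Transcreener (665/615 nm ratio) after 30 min at 37 deg C with 10 uM ATP. Compounds screened at one 76 uM concentration against 40 or 20 nM TRiC in Tris pH 7.4/KCl/MgCl2/DTT buffer.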
Anesthetic bind = binds horse apoferritin like a general anesthetic. P02791. apoferritin/1-aminoanthracene competitive binding, fluorescence. Potency, µM (titrated, usually from 77.5 µM), for the others: at the top dose activity change, negative = displacement, hits mostly inhibitors. 350,000 compounds, 0.074% hits; also: potency is read from the fitted curve at half-maximal effect; % is scaled to controls: 0 for no effect and ±100 for the full control effect; nearly all actives have a fitted effect of over 20% in size
Target sequence (P02791 2-175 limits assumed): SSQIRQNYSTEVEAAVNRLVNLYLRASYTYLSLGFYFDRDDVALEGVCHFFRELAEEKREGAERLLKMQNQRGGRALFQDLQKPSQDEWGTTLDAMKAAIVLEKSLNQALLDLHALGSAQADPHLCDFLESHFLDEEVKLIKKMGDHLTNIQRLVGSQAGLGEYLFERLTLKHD
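10 uM apoferritin + 50% sat. 1-AMA, PBS; cpd 10 min RT; Ex380/Em535 endpoint; normalized to free probe vs complex; 4-param Hill fit; propofol titration as pos. ctrl.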
A-T KAP1 phos = potential ataxia-telangiectasia treatments restoring KAP-1 phosphorylation; F2112 A-T fibroblasts, KAP-1 phosphorylation AlphaLISA; neocarzinostatin DNA damage 30 min before lysis; Potency, µM (top dose mostly 57.5 µM), for inactives: top-dose activation, most hits filed as activators; 320,000 compounds, 0.19% hits; also: potency is read from the fitted curve at half-maximal effect; % of control where 0% means no effect; nearly all actives have a fitted effect of over 45% in size
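ATM-like activity read as KAP-1 phosphorylation via AlphaLISA donor/acceptor antibody pairs after lysis and 6 hr at 25C. Cells were ATM-null patient fibroblasts (F2112, hTERT), dosed 60 min, then exposed to the DSB inducer NCS for 30 min.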
Mm-Cpn inhibitor = M. maripaludis TRiC chaperonin inhibition. purified Mm-Cpn ATPase, ADP Transcreener TR-FRET. Potency, µM (series often up to 76.9 µM), without a hit: at the highest dose activity, negative = inhibition, most hits filed as inhibitors. AID 504842. 330,000 compounds, 0.031% hits; also: potency is read from the fitted curve at half-maximal effect; % is scaled to controls: 0 for no effect and ±100 for the full control effect; nearly all actives have a fitted effect of over 80% in size
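ATP (10 uM final) was added to archaeal chaperonin (25 nM final) after 10 min exposure to test compound at 37°C; after 30 min further incubation, ADP was detected by competitive TR-FRET.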
An asterisk follows results filed as active; ? = inconclusive; / = not tested or not shown; [ ] = remark or other dose. Unless noted, calls follow the shape of the dose curve; as a rule, active = well fitted curve in the direction sought with a large enough effect; inconclusive = small, poorly fitted or top-dose-only effect, or another doubt; inactive = no such curve, though single readings can be large; an effect the other way counts as inactive or inconclusive.

SMILES | CCT chaperon mod | Anesthetic bind | A-T KAP1 phos | Mm-Cpn inhibitor
CCCCCOCC1CC(C/C(C)=N/NC(N)=O)(C(=O)OCC)C(=O)O1 (stereo unspecified) | -41* | 3% | 4% | -4%
COc1ccc(/C(N)=N/O)cc1O | -30* | 1% | -1% | 0%
CCOc1cc(/C=C2\COc3ccccc3C2=O)ccc1OCC(=O)N(C)C | 2 | 3% | 2% | -5%
CC(CNC(=O)C1CCN(S(=O)(=O)c2ccc3c(ccn3C)c2)CC1)c1ccccc1 (stereo unspecified) | / | -11% | / | /
CCn1nccc1C(=O)Nc1ccccc1OC | 1 | -4% | 16% | 0%
CCS(=O)(=O)N1Cc2ccccc2CC1C(=O)Nc1ccc(OC)c(OC)c1 (stereo unspecified) | 1 | -12% | -5% | -9%
N#Cc1nc(-c2ccc(OCc3ccccc3)cc2)oc1NCc1cccnc1 | -36* | -2% | 21% | 0%
CC1CCc2nc3ncn(Cc4ccc(Cl)cc4)c(=O)c3cc2C1 (stereo unspecified) | / | -15% | / | /
CCCc1nn2c(=O)cc(COC(=O)c3cccc(NC(=O)c4ccc(OCC)cc4)c3)nc2s1 | / | -17% | / | /
Cn1c(Sc2nc3ccccc3n2C)nc2ccccc21 | -1 | -16% | 20µM* | 0%
NC(=O)[C@@H]1CC2(CC(c3cccc(NC(=O)CC(c4ccccc4)c4ccccc4)c3)=NO2)CN1C(=O)COc1ccc(Cl)cc1 (stereo partly specified) | 0 | -8% | 35µM* | -14%
Cc1ccc(C(=O)Nc2sc3c(c2C(=O)O)CCCCC3)o1 | -1 | -6% | 10µM* | -2%
NC(=O)C1CCN(Cc2nc3cc(C(F)(F)F)ccc3c(=O)[nH]2)CC1 | 1 | 11% | 11µM* | -2%
Cc1cc(C)c2c(=O)cc(C(=O)Nc3ccccc3C(F)(F)F)oc2c1 | / | -12% | / | /
CCOC(=O)C1CCN(C(=O)COC(=O)COc2ccc(Cl)cc2)CC1 | -30* | -4% | -4% | 4%
Cc1cc(SCC(=O)N/N=C/c2ccc(O)c(O)c2)nc2ccccc12 | -1 | ? | -3% | 2%
COc1ccccc1C(CNc1ncccc1[N+](=O)[O-])N(C)C (stereo unspecified) | 1 | -20% | 8% | 0%
Cc1cccc(C(O)C(O)c2cccc(C)n2)n1 (stereo unspecified) | -85* | / | / | /
C=CCc1ccc(OCC(O)CN2CCN(c3ccccc3)CC2)c(OC)c1 (stereo unspecified) | -2 | 1% | 20µM* | -1%
CCc1ccc(NC(=O)CSc2nnc(-c3nonc3NC(C)=O)n2-c2ccccc2)cc1 | / | -12% | / | /
CCOc1ccc(C(=O)OCCN(C)C)cc1 | -32* | 2% | / | -1%
C=CCn1c(=S)[nH]c2ccccc2c1=O | 1 | -13% | -3% | -1%
COc1ccc(Nc2nc3ccccc3n3c(N)nnc23)cc1 | / | -1% | / | /
N#Cc1ccc(CSc2ccccn2)c(Cl)c1 | 2 | ? | 17% | 0%
COC(=O)[C@@H]1[C@@H]2C[C@H]3c4[nH]c5ccccc5c4CCN3C[C@@H]2CC[C@@H]1O | / | 7%[29.3 µM] | / | /
SMILES | CCT chaperon mod | Anesthetic bind | A-T KAP1 phos | Mm-Cpn inhibitor
CCOCC(=O)Nc1nnc(Cc2ccc(OC)c(OC)c2)s1 | 0 | -9% | 2% | -3%
COc1ccc(OCC(=O)Nc2cc(OC)cc(OC)c2)cc1 | -46* | -12% | 12% | 3%
Cc1ccc(-c2csc(N3C(=N)SCC3=O)n2)cc1 | -1 | 0% | 22µM* | -2%
CCN(CC)c1ccc2cc(-c3nc(-c4ccc(Cl)cc4Cl)cs3)c(=O)oc2c1 | / | 4% | / | /
CCN(C[C@H]1N[C@@](C)(C(=O)OC)[C@H]2C(=O)N(Cc3ccccc3)C(=O)[C@@H]12)C(=O)c1ccc(C)cc1 | 0 | / | 0% | 1%
CCn1ncc(Br)c1C(=O)Nc1ccccc1OC | -35* | -14% | 6% | 0%
CCCn1c(SCc2nc(-c3cc(OC)ccc3OC)no2)nnc1-c1ccc(Cl)cc1 | / | -11% | / | /
c1ccc(N(c2ccccc2)c2nc(N3CCCC3)nc(-n3ccnc3)n2)cc1 | 2 | -13% | 20% | -2%
O=C1CSC(=S)N1Nc1ccccc1 | -34* | / | / | /
Cc1ccc(-c2ccc(=O)n(CC(=O)NCc3ccco3)n2)cc1 | 0 | 8.9µM* | -4% | 1%
O=C(Nc1cccnc1)C1(F)C(F)(F)C(F)(F)C(F)(F)C(F)(F)C1(F)F | -1 | 13µM* | 16% | 1%
COc1cc(NC(=O)COc2ccc(-n3ccnc3)cc2)cc(OC)c1 | -1 | -3% | 2% | 2%
CC(NC(=O)Cn1c(=O)[nH]c2ccsc2c1=O)C12CC3CC(CC(C3)C1)C2 (stereo unspecified) | 2 | 14µM* | / | 0%
N#Cc1nc(-c2ccc(OCc3ccc(Cl)cc3)cc2)oc1NCc1cccnc1 | -3 | ? | 9% | -1%
CCCn1nc(C(=O)NNC(=O)CCCOc2ccc(OC)cc2)c2ccccc2c1=O | -76* | / | 0% | 0%
O=C(COc1ccccc1)NC1CCCCCCC1 | 1 | 45µM* | 0% | -3%
Cc1ccc(CC(=O)NC(C)CCc2ccccc2)cc1 (stereo unspecified) | 1 | -19% | 2% | -1%
O=C(NC1CCCCCC1)C1CCN(C(=O)N2CCOc3ccccc32)CC1 | / | -14% | / | /
CCOC(=O)C1=C(C)N(c2ccc(OC)cc2)C(=O)/C1=C\c1cccs1 | -3 | -6% | 9% | 1%
CCOc1ccc(CCNC(=O)CN2N=C(c3ccccc3)CCC2=O)cc1OCC | / | -3% | / | /
Cc1cc(C)c2c(=O)cc(CSc3nnc(-c4ccccc4)n3C)[nH]c2c1 | / | -11% | / | /
CCc1nn2c(-c3ccccc3OC)ccnc2c1-c1ccc(F)cc1 | / | 29% | / | /
O=C(CCS(=O)(=O)c1ccc(Br)cc1)N1CCCCCC1 | -74* | -8% | 11% | 1%
CCOC(=O)Cn1c(-c2cccnc2Cl)nc2cc(C)c(C)cc21 | -34* | -8% | -1% | 0%
CCCc1cc(=O)oc2c(CN3CCN(C)CC3)c(O)c(Cl)cc12 | 0 | 939% | 19% | -19%
SMILES | CCT chaperon mod | Anesthetic bind | A-T KAP1 phos | Mm-Cpn inhibitor
COc1cc(CCC(=O)OCC(=O)N2CCc3ccccc32)cc(OC)c1OC | -1 | -6% | 8.9µM* | 1%
Cc1ccc(S(=O)(=O)N2CCN(C(=O)N(C)C)CC2)cc1C | -52* | 4% | -5% | 0%
COc1ccccc1CNC(=O)CCCN1C(=O)CSc2c1c(C)nn2-c1ccccc1 | / | 1% | / | /
COc1ccc(CNS(=O)(=O)c2ccc(F)c(C(=O)Nc3c(C)cc(C)cc3C)c2)cc1 | / | -10% | / | /
COc1cc2c(cc1OC)n(CC(=O)c1cc(C)ccc1C)c(=O)n1nc(CCn3nc(C)cc3C)nc21 | / | 2% | / | /
COC(=O)c1sc(-c2ccc(Cl)cc2)cc1N | -40* | -2% | 0% | -16%
Cc1ccc(N2C(=O)CC3(CC4C=CC3C4)C2=O)cc1 (stereo unspecified) | -2 | 7.9µM* | 4% | 0%
O=S(=O)(NCc1ccccc1)c1ccc(NC(=S)NCc2ccco2)cc1 | -3 | 8.9µM* | 1% | -10%
COC(=O)C1CCN(c2ccc([N+](=O)[O-])cc2)CC1 | -66* | -8% | -5% | -3%
